# Reference: ChEMBL document CHEMBL3433997, “St. Jude Leishmania screening dataset” (2016)
# Assays:
# Format in all cases: functional
# [1] = biological target: Solute carrier family 2, facilitated glucose transporter member 1 (Homo sapiens) (UniProt P11166); assay: ST_JUDE_LEISH: Cytotoxicity at 2uM final concentration against transgenic Leishmania Mexicana promastigotes LmGLUT1 that are glucose transport deficient and complemented with the human glucose transporter GLUT1. Activity is measured by DNA content using SYBR green in vitro
# [2] = biological target: Hexose transporter 1 (Plasmodium falciparum) (UniProt O97467); assay: ST_JUDE_LEISH: Cytotoxicity at 2uM final concentration against transgenic Leishmania Mexicana promastigotes LmPfHT that are glucose transport deficient and complemented with the Plasmodium falciparum hexose transporter. Activity is measured by DNA content using SYBR green in vitro
# [3] = biological target: Glucose transporter (Leishmania mexicana) (UniProt O61059); assay: ST_JUDE_LEISH: Cytotoxicity at 2uM final concentration against transgenic Leishmania Mexicana promastigotes LmGT2 that are glucose transport deficient and complemented with the L. Mexicana glucose transporter 2. Activity is measured by DNA content using SYBR green in vitro
# Chain of Solute carrier family 2, facilitated glucose transporter member 1 (Homo sapiens) (P11166 whole entry): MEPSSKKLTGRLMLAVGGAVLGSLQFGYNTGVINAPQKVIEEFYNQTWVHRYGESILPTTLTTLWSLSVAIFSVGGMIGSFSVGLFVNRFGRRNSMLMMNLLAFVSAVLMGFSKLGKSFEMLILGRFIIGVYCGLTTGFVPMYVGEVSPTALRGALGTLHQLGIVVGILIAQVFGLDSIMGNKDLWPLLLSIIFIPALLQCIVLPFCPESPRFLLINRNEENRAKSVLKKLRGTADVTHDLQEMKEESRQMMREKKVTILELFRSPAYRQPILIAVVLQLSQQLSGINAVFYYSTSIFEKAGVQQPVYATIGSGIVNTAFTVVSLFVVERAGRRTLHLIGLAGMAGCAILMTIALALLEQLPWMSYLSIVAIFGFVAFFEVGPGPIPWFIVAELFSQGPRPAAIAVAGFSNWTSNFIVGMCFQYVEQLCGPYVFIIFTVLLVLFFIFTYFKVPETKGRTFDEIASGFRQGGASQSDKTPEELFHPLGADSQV
Compound,inhibition [1] [%],inhibition [2] [%],inhibition [3] [%]
O=C(Nc1ccc(Oc2ccccc2)cc1)N(Cc1ccc(-c2ccc(CN3CCNCC3)cc2)cc1)C1CCN(Cc2ccccc2)CC1,-1.93,-1.14,-0.33
CC1(C)NC(N)=NC(=N)N1OCCCc1cc(Cl)c(Cl)cc1Cl,3.14,2.31,2.77
Oc1ccc(CCNCCCCCCNCCc2ccc(Cl)cc2)c(Cl)c1O,-2.47,-4.06,-1.17
Cc1c(F)cc(C(=O)NC2CC2)cc1-c1ccc2c(cnn2S(=O)(=O)c2ccc(F)c(F)c2)c1,5.87,5.31,5.54
CCc1cn2c3c(cc(C(=O)N[C@@H](Cc4ccccc4)[C@H](O)CN[C@@H](C)CC)cc13)N(C)S(=O)(=O)CC2,0.43,2.23,-0.58
Cc1cc2cc(-c3ccc(CN)cc3)ccc2nc1N,-1.44,1.71,-3.5
O=C(NC1CCCCN(Cc2ccccc2O)C1)c1cccc(Cl)c1 (stereo not given),1.27,1.65,-1.89
O=C(/C=C/c1ccc(Cl)c(Cl)c1)NC1CCN(CCNC(=O)c2cccc(Cl)c2)CC1,4.41,3.11,2.53
O=C(Nc1cc(C(F)(F)F)cc(C(F)(F)F)c1)N1CCC(CCN2CCC(c3c[nH]c4ccccc34)CC2)CC1,5.87,4.12,4.71
Cc1ccc(Nc2nc(C)cc(NC3CCCC3)n2)cc1,29.3,19.7,10.8
CC1CC(C)CN(S(=O)(=O)c2cc(C(=O)Nc3cccc([N+](=O)[O-])c3)ccc2Br)C1 (stereo not given),7.03,7.57,5.14
CN(C)Cc1ccc(-c2cccc(NC(=O)c3ccc(Cl)cc3)c2)cc1,-2.32,-0.06,0.23
CC(C)Cn1cc(C2CCN(CCN3CCC(CNC(=O)c4ccc(NC(=O)c5cc(Cl)cc(Cl)c5)cc4)CC3)CC2)c2ccccc21,1.27,4.22,1.97
COc1ccccc1-c1csc(C(=O)NCC2CCN(Cc3ccc(C(C)(C)C)cc3)C2)c1 (stereo not given),1.44,0.16,0.22
CCCCCCCCCCS(=O)(=O)N[C@H](COCc1cccc(Oc2ccccc2)c1)COP(=O)(O)OC,0.47,0.77,-1.2
CC(Oc1ccc(C(=O)c2ccc(F)cc2)cc1)C(=O)N1CCc2ccccc21 (stereo not given),-1.44,-0.96,0.7
CCNc1cc(C(=O)N[C@@H](Cc2ccc(F)c(F)c2)[C@H](O)CNC2CCCCC2)cc(N2CCCCS2(=O)=O)c1,1.98,0.24,0.91
O=C(NCCCCN1CCC(c2c[nH]c3ccccc23)CC1)c1ccc(-c2ccc(C(F)(F)F)cc2)cc1,0.97,0.63,-0.72
COC(=O)c1ccc(C(=O)NCCCCN2CCC(c3ccc4c(c3OC)CCCC4)CC2)cc1-c1ccc(C(F)(F)F)cc1,2.23,1.47,2.29
Cc1ccc(C)c(C2CCN(CCCCNC(=O)c3ccc(NC(=O)c4ccc(Cl)cc4)cc3)CC2)c1,-1.18,0.21,0.05
Cc1ccc(C(=O)N2CCN(Cc3nccs3)CC2)cc1,1.23,-0.14,-0.27
COc1cccc(C(=O)Nc2nonc2-c2ccc(OC)c(OC)c2)c1,2.16,2.49,1.34
CCn1c(C)c(C)c2cc(C(=O)Nc3ccon3)ccc21,1.66,1.02,0.74
C#Cc1cccc(NC(=O)[C@H](CC2CCCCC2)Nc2ccc(C#N)c3ccccc23)c1,2.22,2.53,1.87

Compound,inhibition [1] [%],inhibition [2] [%],inhibition [3] [%]
CC1CCC(C[C@@H](C(=O)N[C@H](C(=O)Nc2nccs2)[C@@H](C)O)[C@H](CCC(F)(F)F)N(O)C=O)CC1 (stereo not given in full),0.36,-2.34,0.78
CCCCCCN(C(=O)OCc1ccccc1)C1CCN(C(=O)OC(C)(C)C)CC1C(=O)OCC (stereo not given),7.92,6.27,7.27
COc1ccc2nccc(N3CCC(NCc4ccc5c(n4)NC(=O)CS5)CC3)c2n1,0.15,-0.14,2.01
CC(=O)N1N=C(c2[nH]c3ccc(Br)cc3c2C)OC1c1ccccc1 (stereo not given),4.69,4.06,3.6
C=CCN1Cc2c(O)cccc2C(c2ccc(O)c(O)c2)C1 (stereo not given),6.49,5.18,4.91
CN/C(=N\O)NCCN(C)C,3.01,4.18,3.91
CN(C)CCOc1ccc(NC(=O)Nc2ccnc3c(Br)cccc23)cc1Cl,0.71,0.76,-0.85
O=c1cc(NCCCN(Cc2ccccc2)Cc2ccccc2)[nH]c2ccccc12,0.48,4,5.36
CS(=O)(=O)c1cccc(-c2cnc3[nH]cc(-c4cccc(CCN)c4)c3c2)c1,4.65,3.48,8.44
Cc1cc(C(=O)Nc2ccc3c(ccn3C3CCCN(Cc4ccc(C(F)(F)F)cc4F)CC3)c2)no1 (stereo not given),-0.37,0.5,-0.5
CCN(CC)CCN(Cc1ccc(-c2ccc(C(F)(F)F)cc2)cc1)C(=O)Cn1c(CCc2c(F)ccc(F)c2F)nc(=O)c2ccccc21,0.63,1.87,1.43
Cc1[nH]c(C)c(-c2ccc(-c3cccc(Cl)c3)nc2)c(=O)c1Br,0,1.07,0.63
O=C(Nc1ccc(-c2nc3ccccc3[nH]2)cc1)c1ccc(Cl)c([N+](=O)[O-])c1,1.55,1.9,1.41
O=C(NCCc1ccccc1)N(Cc1ccccc1-c1cccc(CNCc2ccc3c(c2)OCO3)c1)C1CCN(Cc2ccccc2)CC1,3.72,4.3,3.13
CCOc1ccc(-c2nonc2NC(=O)c2ccc(OC(C)C)cc2)cc1OCC,2.72,1.95,3.68
O=C(Nc1cccc(-c2nn3ccccc3c2-c2ccnc(Nc3ccc(Cc4ccncc4)cc3)n2)c1)c1c(F)cccc1F,12,17.3,13.2
O=C(/C=C/c1c(Cl)cccc1Cl)NC1CCC(CN2CCC(Cc3cc4ccccc4[nH]3)CC2)CC1 (stereo not given),4.15,10.2,2.31
CCN(CC)CCCNc1cc[n+]([O-])c2cc3ccccc3cc12,-0.82,-2.45,-1.63
O=C(Nc1ccc(Br)cc1)N(CCN1CCOCC1)CC(O)COCc1ccc(Cl)c(Cl)c1 (stereo not given),2.07,1.38,-5.49
O=C(Nc1ccc(N2CCNCC2)cc1)c1ccn2ncc(-c3cccc(Cl)c3)c2n1,84.8,83.9,54.3
Cc1cccc2nc(-c3ccc(-c4cccc(NC(=O)c5cnn6cccnc56)c4)cc3)[nH]c12,15.4,11.7,8.93
CCCCOC(=O)c1ccc(Nc2cc(C)nc3ccc(OC)cc23)cc1,14.7,12.5,6.35
CN(C)CCOc1ccc(-c2cc(-c3ccc(Cl)c(O)c3)c(-c3ccncc3)[nH]2)cc1,-0.18,-0.32,0.48
COc1ccc2c(c1)[nH]c1c(C=Cc3ccccc3)nccc12,6.16,5.09,3.77

Compound,inhibition [1] [%],inhibition [2] [%],inhibition [3] [%]
NC1CCN(Cc2cccc(-c3cccc(-c4nc5ccccc5[nH]4)c3)c2)C1 (stereo not given),2.17,3.31,1.15
CC1(C)N=C(N)N=C(N)N1c1ccc(Br)cc1,0.61,1.29,3.63
CCCCCC(C)NC[C@@H](O)[C@H](Cc1ccccc1)NC(=O)c1cc(NCC)cc(N2CCCCS2(=O)=O)c1 (stereo not given in full),-0.71,1.3,0.36
COc1ccc2nccc([C@@H](O)CN3CCC(NCc4nc5c(cc4Cl)OCC(=O)N5)C(F)C3)c2c1 (stereo not given in full),1.37,0.56,0.2
COc1ccc(NC(=O)c2ccc3[nH]c(-c4ccc(Cl)cc4)cc3c2)cc1OCCN(C)C,2.93,1.88,0.79
Cc1cc(OCCCN2CCC(NS(=O)(=O)c3ccc(C(F)(F)F)cc3)CC2)c2ccccc2n1,1.59,0.36,0.63
O=C(Nc1ccc(Cl)c(Cl)c1)Nc1ccc2c(c1)CCNCC2,-0.33,0.96,0.79
FC(F)(F)c1cccc(CNCC2CCN(CC3CCCCC3)CC2)c1,-0.93,-0.13,0.34
CCNc1cc(C(=O)N[C@@H](Cc2ccccc2)[C@H](O)CNC2(C(C)C)CCC2)cc(N2CCCCS2(=O)=O)c1,-0.22,0.75,-2.45
CCCCNCc1ccc(-c2nc(CN(Cc3ccc(Cl)c(Cl)c3)C(=O)CN(C)C)cs2)cc1,50.3,52.9,8.23
Cc1nnc(NC(=O)c2cn(-c3ccccc3)nc2-c2ccccc2C)o1,1.69,2.78,2
O=C(Nc1ccc(CN2CCOCC2)cc1)c1ccc(-c2ccc(Br)cc2)o1,2.45,0.46,-2.23
Cc1cc2nc(-c3ccc(C(=O)NCc4ccc(Cl)c(Cl)c4)cc3)[nH]c2cc1C,4.77,4.64,2.9
CCOC(=O)c1ccc(N2CCN(CCCNC(=O)/C(=C/C=C/c3cc4cc(Cl)c(Cl)cc4[nH]3)OC)CC2)cc1,2.48,3.47,0.57
COc1cc(C(=O)NC2CC(C)(C)N(C)C(C)(C)C2)ccc1-c1nc2cc(Cl)c(Cl)cc2[nH]1,-0.5,1.21,3.3
Cc1cccc(CN2CCCN(Cc3ccc(C(=O)Nc4ccc(C)c(F)c4)cc3)CC2)c1,1.23,4.06,2.11
Cc1ccccc1C1CCN(c2ccc(C(=O)Nc3ccc(F)cc3)cn2)CC1,4.93,-0.36,5.56
O=C(Nc1ccc2c(c1)CN(Cc1ccc(N3CCCC3)o1)CCC2)c1cncs1,1.6,1.62,-0.45
CCOC(=O)c1cn(CC)c2cc(N3CCCCC3)c(F)cc2c1=O,3.39,3.64,4.37
O=C(N[C@H](CC1CCCCC1)C(=O)NC1CCCc2ccccc21)c1ccc(O)c(-c2cccc([N+](=O)[O-])c2)c1 (stereo not given in full),1.2,0.18,0.88
Cc1cccc(C(=O)Nc2ccnc(N3CCCN(Cc4cccc(O)c4)CC3)c2)c1,-0.1,1.14,-0.7
COc1ccc(S(=O)(=O)N(c2cc(Br)cc3c2OCC3)S(=O)(=O)c2ccc(OC)c(N3CCN(C)CC3)c2)cc1N1CCN(C)CC1,0.39,0.62,0.55
